GLS inhibitor – qHTS for Inhibitors of Glutaminase (GLS); Glutaminase kidney isoform, mitochondrial (Homo sapiens), O94925; GLS enzymatic activity, qHTS titration; Potency, µM (doses to about 45.5 µM), for the others: top-dose activity change, negative = inhibition, usual class: inhibitors; 0.21% of 410,000 active; AID 624170, 2012; also: % is scaled to controls: 0 for no effect and ±100 for the full control effect
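Coupled fluorescence readout: glutamate oxidase/HRP/Amplex Red detect glutamate formed by hKGA from L-glutamine (1 mM solution added). Buffer 45 mM KH2PO4 pH 8.2, 0.02% Tween-20; reads at t0 and 30 min RT.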
JMJD2A Tudor inh – qHTS Assay for Inhibitors of JMJD2A-Tudor Domain | Lysine-specific demethylase 4A (Homo sapiens), O75164 | AlphaScreen JMJD2A-Tudor / H3K4me3 peptide binding | Potency, µM (series often up to 114 µM), for inactives: at the top dose activity change, negative = inhibition, actives largely listed as inhibitors | 4.4% of 390,000 active | AID 504339, 2011; also: % is scaled to controls: 0 for no effect and ±100 for the full control effect; nearly all actives have a fitted effect of over 50% in size
L3MBTL1 inh – qHTS Assay for the Inhibitors of L3MBTL1; Lethal(3)malignant brain tumor-like protein 1 (Homo sapiens), Q9Y468; AlphaScreen L3MBTL1–H3K9me1 peptide binding; Potency, µM (top dose mostly 57.1 µM), for inactives: at the highest dose activity, negative = inhibition, usual class: inhibitors; 0.66% of 230,000 active; AID 485360, 2010; also: % is scaled to controls: 0 for no effect and ±100 for the full control effect; nearly all actives have a fitted effect of over 60% in size
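AlphaScreen proximity signal between nickel-chelate acceptor and streptavidin donor beads (final 10 ug/mL) reports binding of 50 nM L3MBTL1 to 75 nM biotin-H3 K9me1 peptide; complex incubated with compounds 30 min at room temperature; cefsulodin titration as control.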
BAZ2B inh – qHTS Assay for Inhibitors of BAZ2B. AlphaScreen BAZ2B-H3K14Ac peptide displacement. Potency, µM (top dose mostly 114 µM), for inactives: top-dose activity change, negative = inhibition, usual class: inhibitors. 4.4% of 360,000 active. AID 504333, 2011; also: % is scaled to controls: 0 for no effect and ±100 for the full control effect; nearly all actives have a fitted effect of over 60% in size
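Inhibition is scored as reduced AlphaScreen emission. The BAZ2B/b-H3(5-23)K14Ac complex (50 nM each) in PBS pH 7.4, 0.01% Tween-20 meets compound (up to 110 uM) for 30 min at RT before bead addition.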
G9a block – qHTS Assay for Inhibitors of Histone Lysine Methyltransferase G9a | Histone-lysine N-methyltransferase EHMT2 (Homo sapiens), Q96KQ7 | G9a H3K9 monomethylation, AlphaScreen, 2 h | Potency, µM (top dose mostly 102 µM), for the others: at the top dose activity, negative = inhibition, hits mostly inhibitors | 8.8% of 350,000 active; also: % is scaled to controls: 0 for no effect and ±100 for the full control effect; nearly all actives have a fitted effect of over 75% in size
Target sequence (Q96KQ7 913-1193 limits assumed): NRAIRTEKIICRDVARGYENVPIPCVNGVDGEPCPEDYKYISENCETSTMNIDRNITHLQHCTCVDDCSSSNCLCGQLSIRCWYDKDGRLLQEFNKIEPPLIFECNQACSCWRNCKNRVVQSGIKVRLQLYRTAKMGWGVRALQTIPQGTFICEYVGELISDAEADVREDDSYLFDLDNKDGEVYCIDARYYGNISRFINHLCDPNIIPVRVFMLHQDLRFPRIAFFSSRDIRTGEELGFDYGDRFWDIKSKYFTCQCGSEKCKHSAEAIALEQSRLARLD
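Quantitative HTS format: methyltransferase activity on a biotin-tagged H3K9 peptide is measured by AlphaScreen, using a rabbit anti-monomethyl-H3K9 antibody with streptavidin donor and anti-IgG acceptor beads. Final levels are 20 nM enzyme, 500 nM peptide, 20 uM SAM; 2 h RT.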
HP1b binding inh – HTS for Inhibitors of HP1-beta Chromodomain Interactions with Methylated Histone Tails. Chromobox protein homolog 1 (Homo sapiens), P83916. AlphaScreen HP1-beta / biotin-H3K9me3 peptide binding. Potency, µM (series often up to 114 µM), without a hit: at the top dose activity change, negative = inhibition, hits mostly inhibitors. 0.56% of 390,000 active. AID 540317, 2011; also: nearly all actives have a fitted effect of over 70% in size
Target sequence (P83916 whole entry, looked up): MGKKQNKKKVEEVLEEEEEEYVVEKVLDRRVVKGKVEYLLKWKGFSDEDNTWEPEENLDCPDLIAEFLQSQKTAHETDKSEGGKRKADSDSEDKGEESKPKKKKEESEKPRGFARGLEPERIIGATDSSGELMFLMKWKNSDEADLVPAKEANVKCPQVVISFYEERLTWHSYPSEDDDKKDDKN
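HP1-beta protein (50 nM final) preincubated 30 min at room temperature with biotinylated H3(1-18)K9me3 peptide (50 nM) in PBS pH 7.4, 0.01% Tween-20, then compound added for 30 min. AlphaScreen streptavidin donor/nickel chelate acceptor beads (10 ug/mL final), 30 min dark, luminescence read.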
* marks the source's active call; other numbers are inactive results; ? = inconclusive; . = no result given; [ ] = another dose, or the depositor's remark. A selection: hits, their analogues and other compounds. The true share with any hit is near 10%. Calls follow the shape of the dose curve; as a rule, active = well fitted curve in the direction sought with a large enough effect; inconclusive = small, poorly fitted or top-dose-only effect, or another doubt; inactive = no such curve, though single readings can be large; an effect the other way counts as inactive or inconclusive. Potency is read from the fitted curve at half-maximal effect.

SMILES	GLS inhibitor	JMJD2A Tudor inh	L3MBTL1 inh	BAZ2B inh	G9a block	HP1b binding inh
ClCC1NCC(c2ccccc2Cl)c2c1[nH]c1ccccc21 (stereo not given)	4.2%	?	.	44.7µM*	?	10.4%
CCN1CCN(c2cc(C)c3cc(NC(=O)CCC(=O)N4CCN(c5ccccc5OC)CC4)ccc3n2)CC1	40.0%	-22.9%	.	-2.6%	-73.5%	-22.4%
Cc1cccc(C)c1NC(=O)CC(NCc1ccco1)C(=O)O (stereo not given)	-3.8%	20µM*	-4.6%	-33.9%	-40.1%[12.7 µM]	13.1%
O=C(C[n+]1cc(Br)cc(Br)c1)c1ccc(Cl)cc1	-11.6%	-28.0%	.	-14.4%	?	35.0%
CC(=O)c1c(C)[nH]c(C(=O)NCC2CCCCC2)c1C	-5.0%	-18.2%	.	-12.9%	39.8µM*	13.0%
COCCn1c(C)c(C)c2c(NCCc3ccccc3)ncnc21	2.6%	17.8µM*	.	28.2µM*	28.2µM*	?
CN(C)c1ccc(Cl)cc1N	11.2%	-4.9%	-10.4%	?	25.1µM*	36.1%
CN(C)c1ccc(/C=N/NC(=S)NCc2ccccc2)cc1	42.1%	12.6µM*	?	?	?	50.1µM*
Oc1c(CN2CCOCC2)cc(-c2ccccc2)cc1CN1CCOCC1	35.4%	-24.9%	-4.8%	-37.2%	0.2%	21.1%
Cc1cc(C(=O)CN2C(=O)c3ccccc3S2(=O)=O)c(C)n1CC1CCCO1 (stereo not given)	5.1%	?	-0.1%	-34.4%	50.1µM*	-4.0%
O=C(O)Cc1sc(Nc2cccc3ccccc23)nc1-c1ccc(Cl)cc1	?	-28.5%	.	?	25.1µM*	1.1%
NS(=O)(=O)c1ccc(CNC(=S)Nc2ccc(Cl)c(Cl)c2)cc1	7.3%	-16.8%	.	-12.0%	44.7µM*	-0.8%
COc1ccc(N(Cc2cccs2)C(=O)c2ccc(Br)o2)cc1	7.9%	20.9%	.	-11.1%	0.9%[59 µM]	83.6%
COc1ccc(Cl)cc1NC(=O)CSC1=Nc2ccccc2C2=NC(CC(=O)NCc3ccc4c(c3)OCO4)C(=O)N12 (stereo not given)	5.5%	-16.1%	.	?	-45.5%[59 µM]	13.2%
Cc1cc(C)c(-c2csc(NC(=O)C3=NN(c4ccccc4)C(=O)CC3)n2)c(C)c1	-9.3%	-26.2%	-19.8%	-6.0%	28.2µM*	39.0%
CCN(CC)CC(C)CNC(=O)c1cc(-c2ccc(Br)s2)nc2ccccc12 (stereo not given)	-0.3%	-0.7%	.	-1.7%	?	32.7%
COC(=O)c1oc2c(c1C)C(=O)CCC2	-6.4%	-16.7%	-2.7%	-10.4%	21.3%[59 µM]	12.7%
CCN1CCN(c2ccc(S(=O)(=O)N3CCCCC3)cc2NC(=O)c2cc3ccccc3o2)CC1	4.3%	?	?	-20.2%	35.5µM*	-26.7%
COc1ccc(OCC(=O)Nc2ccc3c(c2)OCO3)cc1	-9.4%	-13.0%	.	-16.6%	?	4.1%
Cc1cc2nc(-c3ccc(OCc4ccc(F)cc4)cc3)cc(C(F)(F)F)n2n1	8.3%	-2.2%	.	5.2%	18.3%[59 µM]	37.2%
CCOC(=O)c1cccc(NC(=O)Nc2c(C)n(C)n(-c3ccccc3)c2=O)c1	90.3%	15.1%	.	0.8%	6.2%[59 µM]	31.7%
Nn1c(-c2ccccc2Cl)nnc1-c1ccccc1Cl	2.7%	-28.5%	4.7%	-12.4%	3.55µM*	22.1%
COc1ccc([C@]23Cc4ccccc4C(O2)c2c(cc(-c4ccccc4)oc2=O)O3)cc1	.	.	.	39.7%[22.9 µM]	.	.
Cc1ccc(NC2=NCCC2)cc1Cl	-3.2%	-5.8%	19.7%	38.9%	-3.3%[59 µM]	16.8%
COc1ccc(OC)c(C(=O)NC(CC(N)=O)c2ccc(N3CCN(c4ccccn4)CC3)c([N+](=O)[O-])c2)c1 (stereo not given)	-1.8%	-32.9%	-9.4%	?	79.4µM*	16.5%
SMILES	GLS inhibitor	JMJD2A Tudor inh	L3MBTL1 inh	BAZ2B inh	G9a block	HP1b binding inh
Cc1ccccc1OCCCCCNCCO	-0.1%	-13.7%	.	14.7%	-9.1%[59 µM]	66.4%
CC(NC(=O)C(=O)N1CCCCC1)C(c1cccs1)N1CCN(c2ccccc2)CC1 (stereo not given)	27.0%	-28.6%	.	-37.4%	?	22.6%
COc1ccccc1N1CCN(S(=O)(=O)c2ccc(-c3ccno3)cc2OC)CC1	6.6%	-23.0%	.	?	-18.4%[59 µM]	12.1%
O=C(CN1C(=O)S/C(=C\c2cc(Cl)c(O)c(Cl)c2)C1=O)Nc1ccccc1	30.0%	?	-5.1%	44.7µM*	.	-16.2%
COc1ccc(-c2nc(C#N)c(NCc3ccc(C)cc3)o2)cc1OC	3.8%	-7.6%	.	-7.0%	-25.5%[59 µM]	26.9%
COC(=O)c1ccccc1NC(=O)c1ccc(CN2CC(=O)N3CCCCC3C2=O)cc1 (stereo not given)	-0.4%	-12.9%	.	0.6%	-4.6%[59 µM]	25.6%
COc1ccc2nc(NC(=O)CSc3nnc(C)s3)sc2c1	12.3%	0.7%	6.9%	-4.9%	4.0%	14.1%
Cc1ccc(C)n1-c1cccc(C(=O)O)c1	.	.	1.78µM*	7.08µM*	4.47µM*	.
C#CCOCCOCCOCCNc1nc(N2CCOCC2)nc(N2CCN(C(=O)[C@H](CCCCN)n3cc([C@@H](N)C(C)CC)nn3)CC2)n1 (stereo not given in full)	-0.1%	-11.2%	1.0%	-36.8%	?	36.3%
CCCCCCCCCCCCCCCCCCCCCC(=O)Nc1ccn([C@@H]2O[C@H](CO)[C@@H](O)[C@@H]2O)c(=O)n1	-0.8%	.	.	.	-0.5%[12.7 µM]	.
Fc1ccc(-[n+]2nc(Nc3ccccc3)sc2-c2c(Cl)cccc2Cl)cc1	2.6%	35.5µM*	?	39.8µM*	.	?
Cc1cc(C)cc(NC(=O)C(NS(=O)(=O)c2cccc3nsnc23)c2ccccc2)c1 (stereo not given)	0.3%	?	.	.	-4.7%[59 µM]	-7.9%
